# Measurements taken from the supplement of paper PMC10477191.
# ± gives the standard deviation of the averaged measurements.
# Test system: Drosophila virilis antennal basiconic sensillum AB4
# Experiment: odor-evoked OSN spike response (post minus pre-stimulus); higher = stronger neuronal excitation
# Conditions: odor dilution: 10^-4
# Experimental: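 Single sensillum recordings from antennal basiconic sensilla of D. virilis. A 500 ms pulse of odorant (10^-4 in mineral oil or DMSO) was delivered; the response is the change in spike frequency between the 1 s pre- and post-stimulus windows (spikes/s).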
row,SMILES,odor-evoked OSN spike response [spikes/s]
1,C[C@H]1CCC[C@@]2(C)CCCC[C@]12O [geosmin],102 ± 21
